The campaign covered roughly 1,300 compounds. About 240 (18%) were called active. Inconclusive results (about 8%) are left out. How the calls were made is not given here. Not all results are given here. Entries with a potency or affinity are not part of this list.
experiment: toxicity to human hepatoma HepG2 cells – cell-based, cherry-picked samples, cytotoxicity control, dose response (AID 1159577); details: HepG2 cytotoxicity counterscreen, plate reader; series mostly up to 19.5 µM

Structure (SMILES)	outcome
COc1ccc(C#Cc2cccc(-c3nc(C(=O)NCc4ccc5c(c4)OCO5)cc4c3[C@@H](CCO)N(S(=O)C(C)(C)C)C4)c2)cc1OC (stereo partly drawn)	inactive
C[C@H]1CN([C@@H](C)CO)C(=O)c2c(c3ccccc3n2C)-c2ccccc2CO[C@@H]1CN(C)C(=O)Nc1cccc(F)c1	inactive
Cc1ccc(S(=O)(=O)N(C)C[C@H]2Oc3cc(C#Cc4ccncc4)ccc3S(=O)(=O)N([C@@H](C)CO)C[C@@H]2C)cc1	inactive
CO[C@@H]1CN(C)C(=O)c2ccc(NC(=O)Nc3ccccc3F)cc2OC[C@@H](C)N(CCC(F)(F)F)C[C@H]1C	inactive
CO[C@H]1CN(C)C(=O)c2ccc(NS(=O)(=O)CC(F)(F)F)cc2OC[C@H](C)N(C)C[C@@H]1C	inactive
COc1ccc(C#Cc2ccc([C@@H]3[C@@H](CO)N4C(=O)CN(C(=O)c5ccccc5)C[C@H]34)cc2)cc1	inactive
COc1cccc(C#Cc2ccc([C@H]3[C@@H](CO)N(C(=O)C4CCC4)[C@H]3C#N)cc2)c1	inactive
C[C@H]1CN([C@@H](C)CO)C(=O)c2cc(NC(=O)Nc3cccc4ccccc34)ccc2O[C@H]1CN(C)C(=O)Nc1ccc(C(F)(F)F)cc1	inactive
C[C@@H]1CN([C@H](C)CO)C(=O)c2cccc(NC(=O)Nc3cccc4ccccc34)c2O[C@@H]1CN(C)C(=O)Nc1ccc(C(F)(F)F)cc1	inactive
COc1cccc(-c2cn(CC[C@@H]3CC[C@@H](NS(=O)(=O)c4ccccc4Cl)[C@H](CO)O3)nn2)c1	inactive
COc1ccccc1S(=O)(=O)N[C@H]1CC[C@@H](CCn2cc(C3CCCC3)nn2)O[C@@H]1CO	inactive
COc1ccc(C#Cc2cccc(-c3nc(C(=O)N[C@@H]4CCN(Cc5ccccc5)C4)cc4c3[C@H](CCO)N(S(=O)C(C)(C)C)C4)c2)cc1OC (stereo partly drawn)	inactive
O=C(Nc1ccc(F)cc1)N1CCCCN2[C@H](C1)[C@H](c1ccc(C#Cc3ccccc3)cc1)[C@@H]2CO	inactive
O=C(Nc1ccc(F)cc1)N1CCCCN2[C@H](CO)[C@H](c3ccc(C#Cc4ccccc4)cc3)[C@@H]2C1	inactive
CCC(=O)N1CC2(C1)[C@H](c1ccccc1)[C@H](CO)N2Cc1ccccc1OC	inactive
CC(C)(C)[S@](=O)N1Cc2cc(C(=O)NCc3ccccc3F)nc(-c3cccc(-c4ccncc4)c3)c2[C@@H]1CCO	inactive
COc1ccc(-c2ccc([C@@H]3[C@@H](CO)N4CCCCN(C(=O)c5ccc6c(c5)OCO6)C[C@@H]34)cc2)cc1	inactive
COc1ccc(CNC(=O)c2cc3c(c(-c4cccc(-c5cccc(C#N)c5)c4)n2)[C@H](CCO)N([S@@](=O)C(C)(C)C)C3)cc1	inactive
C[C@H]1CN([C@@H](C)CO)C(=O)c2c(c3ccccc3n2C)-c2ccccc2CO[C@H]1CN(C)S(=O)(=O)c1ccc([N+](=O)[O-])cc1	inactive
N#C[C@@H]1[C@H](c2ccccc2-c2ccc(F)cc2)[C@H](CO)N1C(=O)NC1CCCC1	inactive
Cc1ccccc1S(=O)(=O)N(C)C[C@H]1OCc2ccccc2-c2ccccc2C(=O)N([C@@H](C)CO)C[C@H]1C	inactive
CO[C@H]1CN(C)C(=O)c2cc(NC(=O)c3nc4ccccc4s3)ccc2OC[C@H](C)NC[C@@H]1C	inactive

Structure (SMILES)	outcome
CO[C@@H]1CN(C)C(=O)c2cc(NC(=O)c3nc4ccccc4s3)ccc2OC[C@H](C)NC[C@H]1C	inactive
CO[C@@H]1CN(C)C(=O)c2ccc(NC(=O)C3CC3)cc2OC[C@@H](C)N(Cc2cc(F)ccc2F)C[C@H]1C	inactive
COc1ccc(C#Cc2ccc3c(c2)[C@@H]2[C@@H](CCN2C(=O)C2CCCC2)[C@@H](CO)N3)cc1	inactive
CCC(=O)N1CC2(C1)CN(Cc1ccccc1Cl)[C@@H](CO)c1[nH]c3cc(OC)ccc3c12	inactive
COc1ccccc1NC(=O)N1CC[C@H]2[C@@H]1c1cc(C#Cc3ccc(F)cc3)ccc1N(C)[C@H]2CO	inactive
C[C@H]1CN([C@@H](C)CO)C(=O)c2c(c3ccccc3n2C)-c2ccccc2CO[C@@H]1CN(C)S(=O)(=O)c1ccccc1F	inactive
COc1cccc(NC(=O)Nc2ccc3c(c2)C(=O)N(C)C[C@@H](OC)[C@H](C)CN[C@@H](C)CO3)c1	inactive
CO[C@@H]1CN(C)C(=O)c2ccc(NC(=O)c3ccc(F)cc3)cc2OC[C@@H](C)N(C(=O)c2ccc(F)cc2)C[C@@H]1C	inactive
CO[C@@H]1CN(C)C(=O)c2cc(NC(=O)c3ccc(Oc4ccccc4)cc3)ccc2OC[C@H](C)NC[C@@H]1C	inactive
O=C(c1ccccn1)N1CC(=O)N2[C@H](C1)[C@@H](c1ccc(C#CCc3ccccc3)cc1)[C@@H]2CO	inactive
CCCN(C)C[C@@H]1Oc2cc(C#CC3CCCC3)ccc2S(=O)(=O)N([C@@H](C)CO)C[C@@H]1C	inactive
COc1ccc2c3c(n(C)c2c1)[C@@H](CO)N(C(=O)Nc1ccc(F)cc1)CC31CCN(Cc2cccnc2)CC1	inactive
COc1ccc2c3c(n(C)c2c1)[C@H](CO)N(C(=O)Nc1ccc(F)cc1)CC31CCN(C)CC1	inactive
COc1ccc2c3c(n(C)c2c1)[C@@H](CO)N(S(C)(=O)=O)CC31CCN(C(=O)CN(C)C)CC1	inactive
COc1ccc2c3c(n(C)c2c1)[C@@H](CO)N(C(=O)Nc1ccc(F)cc1)CC31CN(C(=O)c2ccccc2F)C1	inactive
COc1ccc2c3c(n(C)c2c1)[C@@H](CO)N(C(=O)Nc1ccccc1F)CC31CCN(C)CC1	inactive
COc1ccc2c3c(n(C)c2c1)[C@H](CO)N(C(=O)Nc1ccc(F)cc1)CC31CN(Cc2cccnc2)C1	inactive
COc1ccc2c3c(n(C)c2c1)[C@@H](CO)N(Cc1ccccc1)CC31CCN(S(=O)(=O)c2ccc(C)cc2)CC1	inactive
COc1ccc2c3c(n(C)c2c1)[C@H](CO)N(C(=O)Nc1ccc(F)cc1)CC31CN(C(=O)NC2CCCC2)C1	inactive
COc1ccc(-c2ccccc2[C@H]2[C@@H](C#N)N(C(=O)NC3CCCCC3)[C@H]2CO)cc1	inactive
C[C@H](CO)N1C[C@H](C)[C@H](CN(C)S(=O)(=O)c2ccc([N+](=O)[O-])cc2)OCc2ccccc2-c2c(n(C)c3ccccc23)C1=O	inactive

From PubChem BioAssay AID1159577 (Broad Institute, 2015)
